Laboratory results: the supplement of paper PMC10338343
± gives the standard deviation.

System: MILI (PIWIL2) piRISC loaded with piRNA #1 (26 nt)
Assay: pre-steady-state target cleavage rate (min^-1); guide: piRNA #1 5'p-UGAGGUAGUAGGUUGUAUAGUAUCCA; MIWI and MILI are mouse PIWI proteins and EfPiwi is from a freshwater sponge; tags in brackets are library labels; higher = faster piRNA-guided slicing of the target
Settings: auxiliary factor: 500 nM mouse GTSF1
Summary of the method: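 In this Cleave-'n-Seq assay, uncleaved targets were sequenced and normalised to depth and to weakly complementary targets. They came from a transcribed, DNA-blocked target RNA library […] mixed with 1 nM active affinity-purified piRISC carrying one synthetic guide, with or without 500 nM GTSF1 partner protein, in HEPES–potassium acetate buffer at 33 °C for 0–8 or 0–960 min. After three trials were pooled and k3 was capped at 0.0001 min^-1, the pre-steady-state cleavage rate was obtained from a burst-and-steady-state fit.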
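Also: 1 nM active piRISC with 0.1 nM target library at 33 °C single turnover.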

Compared with GGAGACCUAUCUAUACUACCUACUACGUCA, GGAGACCUAUGAUUACAACCUACUACCUCCA is lower in “pre-steady-state target cleavage rate” value: 0.0241 ± 0.0069 for the first, 0.00682 ± 0.0026 for the second.

Going from GGAGACCUAUCUAUACAACCUACUCACCUCA to GGAGACCUAUCUAAACAACCUUCUACCUCA, the “pre-steady-state target cleavage rate” value falls from 0.0886 ± 0.011 to 0.00634 ± 0.0024.

First: GGAGACCUUACAAUACAAGCUACUACCUCA
Second: GGAGACCUAUCUAUACAACCUAGUACCACA
The “pre-steady-state target cleavage rate” value of the first is higher: 0.191 ± 0.011 for the first, 0.00922 ± 0.0045 for the second.

Compared with GGAGACCUAUCUAUACAAGCUAGUACCUCA, GGAGACCUAUGUAUACAACCUACCACCUCA is lower in “pre-steady-state target cleavage rate” value: 0.107 ± 0.017 for the first, 0.0347 ± 0.0083 for the second.

First: GGAGUGGAUUCUAUAGAACCUACUACCUCA
Second: GGAGACCUUACUAAACAACCAACUACCUCA
The “pre-steady-state target cleavage rate” value of the first is higher: 0.179 ± 0.012 for the first, 0.00386 ± 0.0036 for the second.

Going from GGAGUGGAUACUAUAAACCUACUACCUCA to GGAGUGGAUACUAUACUACCUACUACGUCA, the “pre-steady-state target cleavage rate” value rises from 0.0206 ± 0.0043 to 0.0586 ± 0.0078.

Going from GGAGACCUUAGUAUACAUCCUACUACCUCA to GGAGACCUAUCUAUACAACCUACUACUCA, the “pre-steady-state target cleavage rate” value falls from 0.126 ± 0.018 to 0.0936 ± 0.013.

GGAGACCUAACUAUAGAACCUACUACGUCA and GGAGACCUUACUAUACAACCUACAACCACA are within error of each other in “pre-steady-state target cleavage rate” value: 0.0322 ± 0.01 for the first, 0.0494 ± 0.013 for the second.

Going from GGAGACCAUACUAUACUACCUACUAGCUCA to GGAGUGGAUACUUUUCAACCUACUACCUCA, the “pre-steady-state target cleavage rate” value rises from 0.0939 ± 0.017 to 0.156 ± 0.0072.

Going from GGAGACCUAUGAAUACAACCUACUAACCUCA to GGAGACCUAACUAUUCAACCUACUUCCUCA, the “pre-steady-state target cleavage rate” value rises from 0.0105 ± 0.0027 to 0.0529 ± 0.018.

First: GGAGACCUAACUAUACAAGCUUCUACCUCA
Second: GGAGUGGAUACUAUACAUCCUAGUACCUCA
The “pre-steady-state target cleavage rate” value of the first is lower: 0.0324 ± 0.01 for the first, 0.103 ± 0.019 for the second.

Going from GGAGACCUAUGUAAACAACCUUCUACCUCA to GGAGUGGAUACUAUAGAACCUACUACGUCA, the “pre-steady-state target cleavage rate” value rises from 0.00363 ± 0.0033 to 0.0161 ± 0.0041.

Going from GGAGACCUAUGAUAUGUUCCUACUACCCCA to GGAGACCUAUGAUAACAACCUACUAACCUCA, the “pre-steady-state target cleavage rate” value rises from < 0.0001 to 0.00664 ± 0.002.

Compared with GGAGUGCAAACUAUACAACCUACUACCUCA, GGAGACCUAUGAUUACAACAUACUACCUCA is lower in “pre-steady-state target cleavage rate” value: 0.126 ± 0.012 for the first, 0.00271 ± 0.0024 for the second.

GGAGACCUAUGAAUACAACCUACUAACUCA and GGAGACCAUACUAUACAUGGUACUACCUCA are within error of each other in “pre-steady-state target cleavage rate” value: 0.00512 ± 0.0027 for the first, 0.00626 ± 0.0026 for the second.

GGAGACCUAUGAUUACAAGCUUCUACCUCA and GGAGACCUAUGAUUACAACCUCACUACCUCA are within error of each other in “pre-steady-state target cleavage rate” value: 0.00347 ± 0.0023 for the first, 0.00291 ± 0.0027 for the second.

Compared with GGAGACCUAUCUGUACAACCUACUACCUCA, GGAGACCUAUGAAUACAAGGUACUACCUCA is lower in “pre-steady-state target cleavage rate” value: 0.0491 ± 0.0092 for the first, 0.00378 ± 0.003 for the second.

GGAGUGGAUACUAAACAACCUACUUCCUCA and GGAGACCUAUGAUAACAACCUACUACCGCA are within error of each other in “pre-steady-state target cleavage rate” value: 0.00431 ± 0.0024 for the first, 0.00318 ± 0.003 for the second.

GGAGACCUAUGAUUACAAUCUACUACCUCA and GGAGACCUAUCUAUUCAACCUUCUACCUCA are within error of each other in “pre-steady-state target cleavage rate” value: 0.00319 ± 0.0026 for the first, 0.0069 ± 0.0028 for the second.

Going from GGAGACCUAACUAUACUACGUACUACCUCA to GGAGACCUAUGAUUACAACUUACUACCUCA, the “pre-steady-state target cleavage rate” value falls from 0.0154 ± 0.0042 to 0.00657 ± 0.0024.
